# DAX1 inh-1: DAX1 (NR0B1) inhibition, primary screen; inhibition, % at 6.8 µM; 1.1% of 370,000 active; HEK293T StAR-luciferase reporter, SF-1/DAX-1 repression relief; AID 652010;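 active = inhibition above the mean over all tested compounds plus 3 SD, cut at about 3.6% in these data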;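 note: 0% = DAX-1 cells with DMSO and 100% = cells lacking DAX-1 with DMSO; higher inhibition means more luminescence from relief of DAX-1 repression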
# DAX1 inh-2: NR0B1 (DAX1) inhibition | HEK293 Gal4-DAX1 luciferase reporter, luminescence | inhibition, % at 6.75 µM | 0.99% of 340,000 active;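 active = inhibition above the mean over all tested compounds plus 3 SD, cut at about 4.2% in these data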;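 note: 0% = DAX1-transfected cells with DMSO and 100% = empty-vector control cells with DMSO; inhibition shows as a rise in luminescence from relieved DAX1 repression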
# hgDAF12 agonist: agonists of H. glycines DAF-12 nuclear receptor | HEK293 GAL4-hgDAF12 UAS-luciferase reporter, agonist luminescence; normalized to butyrate control | 1.8% of 370,000 active | activation, % at 6.8 µM;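 active = activation above a cutoff set at the mean of all screened compounds plus 3 SD, cut at about 10% in these data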;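 note: 0% = DMSO wells and 100% = sodium butyrate wells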
# ssDAF-12 act: S. stercoralis DAF-12 activation, primary screen | HEK293 ssDAF-12/GRIP1 lit1-tk-luc reporter, luminescence; % of 3 µM dafachronic acid response | activation, % at 6.8 µM | 1% of 370,000 active;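 active = activation above the mean over all tested compounds plus 3 SD, cut at about 0.9% in these data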;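 note: 0% = DMSO-only wells and 100% = 3 µM delta7-dafachronic acid wells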
# SMARCA2 activ: SMARCA2 function activation, primary screen. 1% of 370,000 active. AID 652017. activation, % at 9.1 µM. MG213 cells, MMTV-luciferase reporter, dexamethasone, overnight; in the data active = activation above about 7.8%;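 note: 0% = vehicle wells and 100% = reference activator wells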
# hcDAF12 agonist: activators of H. contortus DAF-12 nuclear receptor; HEK293 hcDAF-12 lit1-tk-luc reporter, luminescence; 0% DMSO, 100% Δ7-dafachronic acid; AID 652067; activation, % at 6.8 µM; 1.4% of 370,000 active;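 active = activation above the mean of all tested compounds plus 3 SD, cut at about 5.5% in these data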;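 note: 100% = response to 3 µM Δ7-dafachronic acid high control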
# LXRb hcDAF ctr: LXR-beta agonism as hcDAF-12 counter-screen; shares compounds with hcDAF12 agonist; HEK293 Gal4-LXR tk-luc reporter, luminescence, 24 h; normalized: DMSO 0%, positive control 100%; activation, % at 6.8 µM; 3,400 tested, under 10 active; AID 743027;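 active = mean percent activation of the reporter above a cutoff set as the average over tested compounds plus their standard deviation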
# Target sequence (P55055 whole entry, looked up, the tested form may be a part): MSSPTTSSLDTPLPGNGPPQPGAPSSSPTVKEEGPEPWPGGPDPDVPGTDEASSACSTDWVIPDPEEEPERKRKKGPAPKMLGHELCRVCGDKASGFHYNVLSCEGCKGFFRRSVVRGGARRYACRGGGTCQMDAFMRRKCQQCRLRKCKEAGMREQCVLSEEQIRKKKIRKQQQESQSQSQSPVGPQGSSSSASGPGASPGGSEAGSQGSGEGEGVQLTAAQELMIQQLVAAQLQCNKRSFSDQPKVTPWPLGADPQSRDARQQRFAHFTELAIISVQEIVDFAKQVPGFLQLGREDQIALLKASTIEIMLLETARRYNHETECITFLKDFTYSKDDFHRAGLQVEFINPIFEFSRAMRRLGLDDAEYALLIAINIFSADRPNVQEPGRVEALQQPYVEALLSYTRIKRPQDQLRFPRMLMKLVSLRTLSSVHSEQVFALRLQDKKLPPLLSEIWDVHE
# hcDAF12 conf: hcDAF-12 agonism, confirmation assay. shares compounds with hcDAF12 agonist. HEK293 hcDAF-12 lit1-tk-luc reporter, luminescence; % of Δ7-dafachronic acid response. activation, % at 6.8 µM. 61% of 3,400 active. AID 743032;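 active = mean activation across triplicate tests above the threshold derived from the earlier primary screen, cut at about 5.5% in these data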;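 note: 0% = DMSO only wells and 100% = 3 µM Δ7-dafachronic acid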
# The depositor's hits bear a star; . = no result shown. Sampled rows, rich in hits. Any-hit rate of the full collection: about 4.8%.
SMILES,DAX1 inh-1,DAX1 inh-2,hgDAF12 agonist,ssDAF-12 act,SMARCA2 activ,hcDAF12 agonist,LXRb hcDAF ctr,hcDAF12 conf
Cc1ccc(Cn2c(CN3CCOCC3)nc3c2c(=O)[nH]c(=O)n3C)cc1,0,0,2,-2,1,-1,.,.
CCOc1ccccc1N(CC(=O)N1CCc2ccccc2C1)S(C)(=O)=O,1,1,1,-1,3,-2,.,.
COc1ccccc1NS(=O)(=O)c1cc(NC(=O)c2ccncc2)ccc1N1CCOCC1,0,1,-2,-2,4,-3,.,.
CCC(Cc1ccccc1)NC(=O)C1CCN(c2nn3c(=O)cc(C)nc3s2)CC1 (stereo not given),1,1,-1,-1,-2,4,.,.
COCCn1c(C)cc(C(=O)CSc2nc3ccccc3o2)c1C,2,1,10,0,6,8.4*,1,4
O=C(/C=C/c1ccco1)Nc1cccc2cccnc12,1,0,10,1,6,6.8*,0,7.0*
Cc1ccc([N+](=O)[O-])cc1N/C=C/C(=O)c1ccco1,2,1,7,0,1,8.1*,0,6.1*
CCS(=O)(=O)Nc1ccc(-c2nc3cccnc3s2)cc1,3,1,11*,1,2,6.9*,2,7.7*
O=C(COC(=O)CN1C(=O)C2CCCCC2C1=O)Nc1ccc(S(=O)(=O)N2CCOCC2)cc1 (stereo not given),0,1,1,1.5*,-1,8.9*,0,3
COc1cc(NC(=O)c2cc(-c3ccco3)on2)c(OC)cc1Cl,1,2,4,0,-2,6.6*,0,7.7*
Cc1cc(C)c(S(=O)(=O)NCCn2c(C)cc3ccccc32)c(C)c1,-1,0,8,1,0,7.1*,0,0
CSc1ccccc1OCc1cc(C(=O)N2CCN(c3ncccn3)CC2)no1,2,0,0,-1,0,-1,.,.
CC(C)c1ccc2oc(-c3ccc(N)cc3)nc2c1,2,-2,8,1,2,12*,2,15*
NS(=O)(=O)c1ccc(CCNC(=O)COC(=O)CCc2c[nH]c3ccccc23)cc1,1,0,1,-1,0,2,.,.
Cc1c(N=C2C=C(Br)C(=O)C(Br)=C2)c(=O)n(-c2ccccc2)n1C,0,3,-4,-2,-3,-1,.,.
O=C(CSc1nnc2ccccn12)c1ccc2c(c1)OCCO2,3.8*,3,9,0,5,6.6*,1,4
CC(C)c1ccc(/C=N/NC(=O)c2ccccn2)cc1,3,-1,10,1.0*,6,8.3*,2,10*
CCCN1CNC(=S)N(c2cccc(C)c2)C1,0,1,1,-2,-2,0,.,.
COc1ccc2[nH]c(C(=O)N3CCN(c4ccccc4F)CC3)c(C)c2c1,0,2,-1,-1,0,-1,.,.
NC(=O)[C@@H]1[C@@H]2C(=O)N(c3ccc(F)cc3)C(=O)[C@@H]2[C@H]2C=Cc3ccccc3N21,0,.,1,0,-2,7.5*,0,5
O=C(O)CCC(=O)NNC(=O)CCC1CCCCC1,0,0,0,0,-1,-1,.,.
CCOc1ccc(N=NC2C(=O)N(C(N)=S)N=C2C)cc1 (stereo not given),3,4,8,0.9*,3,6.6*,1,5
CCOC(=O)C1=CCN(S(=O)(=O)c2ccc(F)cc2)C1c1ccccc1 (stereo not given),0,.,-1,-2,-5,7.7*,0,1
CCOC(=O)c1[nH]c2ccc(Br)cc2c1NC(=O)CCN1CCC(C)CC1,-1,0,0,0,-3,-1,.,.
Cc1ccnc(NC(=S)NC(=O)/C=C/c2ccccc2)c1,0,0,2,-1,2,1,.,.
SMILES,DAX1 inh-1,DAX1 inh-2,hgDAF12 agonist,ssDAF-12 act,SMARCA2 activ,hcDAF12 agonist,LXRb hcDAF ctr,hcDAF12 conf
Fc1ccccc1N=C1NN=C(c2ccccc2)CS1,4,1,12*,1.0*,-7,12*,2,8.5*
O=C(NN=Cc1cccc(OCc2ccccc2)c1)c1cc(-c2ccc(Cl)cc2)n[nH]1,0,.,3,-1,-2,-1,.,.
CC(C)NC(=O)N(C)C[C@@H]1OCc2ccccc2-c2c(n(C)c3ccccc23)C(=O)N([C@@H](C)CO)C[C@@H]1C,0,-1,0,0,-3,0,.,.
Cc1ccc(NC(=O)c2c(Cl)nc3ccccn23)cc1,3,3,13*,1.1*,1,12*,1,10*
CCOC(=O)N1CCN(CCC(=O)c2ccc(Br)cc2)CC1,0,3,2,-1,-2,-1,.,.
Cc1csc(-c2ccc3cc(Cl)cc(Cl)c3n2)n1,1,.,2,0,-2,10*,1,11*
C=CCn1c(SCC(=O)N2CCN(c3ccccc3)CC2)nc2c([nH]c3ccccc32)c1=O,1,3,2,0,0,9.4*,0,4
O=C(O)c1cc(N/N=C/c2cccc3ccccc23)ccc1Cl,0,2,1,0,4,8.4*,1,8.2*
Cc1ccccc1Nc1n[nH]c(C)c1[N+](=O)[O-],1,-1,2,0,-2,9.0*,0,4
Oc1ccc(N=Nc2ccccc2)cc1,1,2,10,0,3,4,.,.
COc1cc2cc(C(c3nnnn3C(C)(C)C)N3CCc4ccccc43)c(=O)[nH]c2cc1OC (stereo not given),0,0,-1,0,-4,7.3*,0,0
CCN(Cc1ccccc1)S(=O)(=O)c1cc(C(=O)NC2CCCCCC2)ccc1OC,-1,-2,-4,-2,-4,0,.,.
CCOC(=O)N1C(=O)C[C@](Sc2ccc(OC)cc2)(C(=O)N2CCN(c3ncccn3)CC2)[C@H]1c1ccc(OC)cc1,-2,.,-1,0,-3,-2,.,.
CCN(CCC(=O)Nc1cc(OC)ccc1OC)Cc1ccccc1,0,.,0,-1,-3,-1,.,.
COc1ccc(NC(=O)Cc2nnc(SCC(=O)Nc3ccccc3)n2C)cc1,0,0,2,-1,4,-2,.,.
COc1ccc(NC(=O)c2ccccc2SC)cc1,1,0,1,-2,2,0,.,.

# Screening data as filed in PubChem BioAssay.
